Measurements published in PubChem BioAssay (NCI).
The panel holds about 79,000 compounds, 15% with a hit somewhere; the sample as a whole holds those more often. Calls of active or inactive are those of the source. Rule as the data show it: active = growth inhibition above about 70%; inactive = the rest.

Columns and labels:
[1] = NCI Yeast Anticancer Drug Screen. Data for the rad52 strain (AID 147);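 also: 0% = growth of vehicle-treated control cultures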; details: S. cerevisiae rad52 mutant growth inhibition, active compounds read high
Method in brief: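 DNA repair-defective yeast; compound exposure; growth scored against vehicle controls.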

[2] = NCI Yeast Anticancer Drug Screen. Data for the wt1 strain (AID 149);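 also: 0% = growth of vehicle-treated wt1 cultures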; details: S. cerevisiae wt1 strain (SPY 50644) growth inhibition, active compounds read high
Method in brief: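 Yeast wt1 strain exposed to compounds; growth inhibition measured relative to vehicle-treated controls.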

[3] = NCI Yeast Anticancer Drug Screen. Data for the rad50EPP+ strain (AID 151);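 also: 0% = growth of vehicle-treated control cultures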; details: S. cerevisiae rad50 mutant strain, active compounds read high
Method in brief: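 rad50EPP+ yeast treated with test compounds. Readout: growth vs vehicle control.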

[4] = NCI Yeast Anticancer Drug Screen. Data for the mgt1 strain (AID 153); details: S. cerevisiae mgt1 mutant growth inhibition, active compounds read high
Method in brief: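 Growth inhibition relative to vehicle controls was scored for the mgt1 yeast strain after compound exposure.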

[5] = NCI Yeast Anticancer Drug Screen. Data for the rad50 strain (AID 155);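 also: 0% = growth of vehicle-only cultures of the same strain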; details: S. cerevisiae rad50 strain growth inhibition, active compounds read high
Method in brief: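 Yeast carrying a defined DNA repair defect were exposed to test compounds, and growth was compared with vehicle-treated controls to give percent inhibition.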

[6] = NCI Yeast Anticancer Drug Screen. Data for the mec2-1 strain (AID 157); details: S. cerevisiae mec2-1 strain, active compounds read high
Method in brief: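 Growth inhibition is read against vehicle-treated controls after compound exposure of the mec2-1 yeast strain, which is defective in DNA damage repair or cell cycle control.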

[7] = NCI Yeast Anticancer Drug Screen. Data for the rad14 strain (AID 159);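 also: 0% = growth of vehicle-treated control cultures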; details: S. cerevisiae rad14 strain growth inhibition, active compounds read high
Method in brief: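 Yeast cells carrying a defined DNA-repair defect were exposed to compounds, and growth inhibition was calculated relative to vehicle-treated control cultures.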

[8] = NCI Yeast Anticancer Drug Screen. Data for the sgs1 mgt1 strain (AID 161);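 also: 0% = growth of cultures given vehicle only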; details: S. cerevisiae sgs1 mgt1 strain, active compounds read high
Method in brief: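 This yeast growth screen uses a strain with defined DNA-repair lesions; compound-treated growth is compared with vehicle-treated growth.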

[9] = NCI Yeast Anticancer Drug Screen. Data for the CLN2oe strain (AID 163);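 also: 0% = growth of vehicle-only control cultures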; details: S. cerevisiae CLN2oe strain, active compounds read high
Method in brief: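 Compound-treated yeast; growth vs vehicle ctrl = % inhibition. Genetically altered strain (cell-cycle control).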

[10] = NCI Yeast Anticancer Drug Screen. Data for the cln2 rad14 strain (AID 165);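 also: 0% = growth equal to vehicle treated cultures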; details: S. cerevisiae cln2 rad14 strain, active compounds read high
Method in brief: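 Growth inhibition, relative to vehicle-treated controls, is the read-out. The test organism is a yeast strain with defined genetic alterations, cln2 rad14.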

[11] = NCI Yeast Anticancer Drug Screen. Data for the bub3 strain (AID 167); details: S. cerevisiae bub3 mutant strain, active compounds read high
Method in brief: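 Compounds were applied to a genetically altered yeast strain carrying a cell-cycle control defect. Growth inhibition was scored against vehicle-treated controls.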

[12] = NCI Yeast Anticancer Drug Screen. Data for the wt2 strain (AID 169);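 also: 0% = growth of vehicle-treated yeast cultures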; details: S. cerevisiae wt2 strain growth inhibition, active compounds read high
Method in brief: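 Compound exposure of yeast; growth compared with vehicle controls; inhibition reported.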

[13] = NCI Yeast Anticancer Drug Screen. Data for the mlh1 strain (AID 171);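 also: 0% = growth of vehicle-treated control cultures of the same strain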; details: S. cerevisiae mlh1 strain growth inhibition, active compounds read high
Method in brief: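 Compounds are applied to a genetically altered yeast strain, and its growth is compared with that of vehicle-treated cultures to give percent inhibition.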

[14] = NCI Yeast Anticancer Drug Screen. Data for the mlh1 rad18 strain (AID 175); details: S. cerevisiae mlh1 rad18 strain growth inhibition, active compounds read high
Method in brief: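 Cells of a genetically altered yeast strain, deficient in DNA damage repair, were treated with compound. Their growth was then compared with that of vehicle-treated cultures to give inhibition.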

[15] = NCI Yeast Anticancer Drug Screen. Data for the sgs1 strain (AID 173);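 also: 0% = growth of vehicle-only control cultures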; details: S. cerevisiae sgs1 mutant, active compounds read high
Method in brief: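 Compounds applied to genetically altered yeast; growth compared with vehicle-treated cultures to give % inhibition.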

[16] = NCI Yeast Anticancer Drug Screen. Data for the rad18 strain (AID 177); details: S. cerevisiae rad18 mutant growth inhibition, active compounds read high
Method in brief: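 Compounds are applied to a repair-deficient yeast strain, and growth is compared with that of vehicle-treated cultures to give percent inhibition.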

[17] = at 5.0 µM (retest, dose inferred, filed as 0.5)
[18] = at 50.0 µM (retest, dose inferred, filed as 5.0)

Measured: growth inhibition

CC(=O)Oc1cc(-c2cc(OC(C)=O)c(OC(C)=O)c3ccccc23)c2ccccc2c1OC(C)=O
inactive: [1]; at 1.2 µM 3% | [1]; at 3.7 µM 4% | [1]; at 11.0 µM 7% | [1]; at 33.0 µM 13% | [2]; at 1.2 µM 8% | [2]; at 3.7 µM 12% | [2]; at 11.0 µM 10% | [2]; at 33.0 µM 12% | [2]; at 100.0 µM 59% | [3]; at 1.2 µM 3% | [3]; at 3.7 µM 6% | [3]; at 11.0 µM 12% | [3]; at 33.0 µM 19% | [3]; at 100.0 µM 21% | [4]; at 1.2 µM 5% | [4]; at 3.7 µM 5% | [4]; at 11.0 µM 5% | [4]; at 33.0 µM 13% | [5]; at 1.2 µM 4% | [5]; at 3.7 µM 8% | [5]; [17] 22% | [5]; at 11.0 µM 12% | [5]; at 33.0 µM 24% | [6]; at 1.2 µM 2% | [6]; at 3.7 µM 9% | [6]; [17] 14% | [6]; at 11.0 µM 12% | [6]; at 33.0 µM 24% | [7]; at 1.2 µM 1% | [7]; at 3.7 µM 3% | [7]; at 11.0 µM 7% | [7]; at 33.0 µM 43% | [8]; [17] 24% | [9]; at 1.2 µM 3% | [9]; at 3.7 µM 0% | [9]; at 11.0 µM -5% | [9]; at 33.0 µM -2% | [9]; at 100.0 µM 57% | [10]; [17] 7% | [10]; [18] 56% | [10]; at 50.0 µM 38% | [11]; at 1.2 µM 3% | [11]; at 3.7 µM 4% | [11]; [17] 17% | [11]; at 11.0 µM 7% | [11]; at 33.0 µM 26% | [12]; at 1.2 µM 10% | [12]; at 3.7 µM 9% | [12]; at 11.0 µM 8% | [12]; at 33.0 µM 11% | [13]; at 1.2 µM 1% | [13]; at 3.7 µM 3% | [13]; at 11.0 µM 6% | [13]; at 33.0 µM 23% | [14]; [17] 19%
active: [1]; at 100.0 µM 79% | [4]; at 100.0 µM 82% | [5]; [18] 82% | [5]; at 50.0 µM 83.5% | [5]; at 100.0 µM 86% | [6]; [18] 70% | [6]; at 50.0 µM 82.6% | [6]; at 100.0 µM 79% | [7]; at 100.0 µM 95% | [8]; [18] 85% | [8]; at 50.0 µM 87% | [11]; [18] 93% | [11]; at 50.0 µM 86.8% | [11]; at 100.0 µM 87% | [12]; at 100.0 µM 86% | [13]; at 100.0 µM 93% | [14]; [18] 96% | [14]; at 50.0 µM 93.6%

Nc1nc(-c2cccnc2)cc(-c2cc(-c3cccnc3)nc(N)n2)n1
active: [10]; [18] 86%
inactive: [1]; at 1.2 µM 0% | [1]; at 3.7 µM 0% | [1]; at 11.0 µM -3% | [1]; at 33.0 µM -2% | [1]; at 100.0 µM -8% | [2]; at 1.2 µM 0% | [2]; at 3.7 µM -1% | [2]; at 11.0 µM -1% | [2]; at 33.0 µM -2% | [2]; at 100.0 µM -2% | [3]; at 1.2 µM -2% | [3]; at 3.7 µM -3% | [3]; at 11.0 µM -3% | [3]; at 33.0 µM 0% | [3]; at 100.0 µM -2% | [4]; at 1.2 µM 2% | [4]; at 3.7 µM 2% | [4]; at 11.0 µM 2% | [4]; at 33.0 µM -1% | [4]; at 100.0 µM 3% | [5]; at 1.2 µM 0% | [5]; at 3.7 µM 5% | [5]; [17] 1% | [5]; at 11.0 µM 2% | [5]; at 33.0 µM 4% | [5]; [18] 5% | [5]; at 50.0 µM 3.7% | [5]; at 100.0 µM 8% | [6]; at 1.2 µM 0% | [6]; at 3.7 µM 2% | [6]; [17] 24% | [6]; at 11.0 µM -1% | [6]; at 33.0 µM 0% | [6]; [18] 33% | [6]; at 50.0 µM 1.1% | [6]; at 100.0 µM -6% | [7]; at 1.2 µM -1% | [7]; at 3.7 µM 2% | [7]; at 11.0 µM -1% | [7]; at 33.0 µM 0% | [7]; at 100.0 µM -1% | [8]; [17] 19% | [8]; [18] 15% | [8]; at 50.0 µM 0.15% | [9]; at 1.2 µM -2% | [9]; at 3.7 µM 2% | [9]; at 11.0 µM 2% | [9]; at 33.0 µM 1% | [9]; at 100.0 µM 1% | [10]; [17] 46% | [10]; at 50.0 µM 9.95% | [11]; at 1.2 µM 0% | [11]; at 3.7 µM -6% | [11]; [17] -17% | [11]; at 11.0 µM 0% | [11]; at 33.0 µM -2% | [11]; [18] -5% | [11]; at 50.0 µM 6.3% | [11]; at 100.0 µM -10% | [12]; at 1.2 µM -1% | [12]; at 3.7 µM 0% | [12]; at 11.0 µM 1% | [12]; at 33.0 µM -1% | [12]; at 100.0 µM 0% | [13]; at 1.2 µM -1% | [13]; at 3.7 µM -1% | [13]; at 11.0 µM -13% | [13]; at 33.0 µM -14% | [13]; at 100.0 µM 13% | [15]; at 1.2 µM -2% | [15]; at 3.7 µM -4% | [15]; at 11.0 µM -4% | [15]; at 33.0 µM -6% | [15]; at 100.0 µM -7% | [14]; [17] -15% | [14]; [18] 10% | [14]; at 50.0 µM 28.6% | [16]; at 1.2 µM -2% | [16]; at 3.7 µM -4% | [16]; at 11.0 µM -9% | [16]; at 33.0 µM -18% | [16]; at 100.0 µM -28%
